Assay results from PubChem BioAssay (NCI).
This is part of a sample that, as a whole, favours compounds with a hit. Of some 83,000 tested, about 20% had one in any assay.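 Cell lines were cultured in 96-well plates, exposed to a single compound concentration, and assessed for percent growth 48 hours later.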 A number with no mark means an inactive call. Activity calls are given as the source filed them. Rule for the calls: active = growth percent below 10; inactive = the rest.

What was measured:
Assay in all cases: NCI-60 one-dose screen, 48 h (100 = growth as untreated, 0 = no growth, -100 = all killed)
SK-MEL-2 melanoma = conditions: 10 µM unless noted
EKVX NSCLC = conditions: 10 µM unless noted
SN12C renal = conditions: 10 µM unless noted
UO-31 renal = conditions: 10 µM unless noted
TK-10 renal = conditions: 10 µM unless noted
ACHN renal = conditions: 10 µM unless noted
CAKI-1 renal = conditions: 10 µM unless noted
A498 renal = conditions: 10 µM unless noted
CCRF-CEM leukemia = conditions: 10 µM unless noted
MOLT-4 leukemia = conditions: 10 µM unless noted
SR leukemia = conditions: 10 µM unless noted
RPMI-8226 leukemia = conditions: 10 µM unless noted
OVCAR-8 ovarian = conditions: 10 µM unless noted
OVCAR-5 ovarian = conditions: 10 µM unless noted
OVCAR-4 ovarian = conditions: 10 µM unless noted
SK-OV-3 ovarian = conditions: 10 µM unless noted
IGROV1 ovarian = conditions: 10 µM unless noted
OVCAR-3 ovarian = conditions: 10 µM unless noted
HS 578T breast = conditions: 10 µM
NCI/ADR-RES ovarian = conditions: 10 µM unless noted

Row | Compound | growth (SK-MEL-2 melanoma) | growth (EKVX NSCLC) | growth (SN12C renal) | growth (UO-31 renal) | growth (TK-10 renal) | growth (ACHN renal) | growth (CAKI-1 renal) | growth (A498 renal) | growth (CCRF-CEM leukemia) | growth (MOLT-4 leukemia) | growth (SR leukemia) | growth (RPMI-8226 leukemia) | growth (OVCAR-8 ovarian) | growth (OVCAR-5 ovarian) | growth (OVCAR-4 ovarian) | growth (SK-OV-3 ovarian) | growth (IGROV1 ovarian) | growth (OVCAR-3 ovarian) | growth (HS 578T breast) | growth (NCI/ADR-RES ovarian)
1 | COc1ccc2[nH]c(O)c(/C=c3/ccc4c(c3)N=C(c3ccc(F)cc3)N=4)c2c1 | 110% | 80.4% | 50.2% | 63.2% | 116% | 31.2% | 20.1% | 92.9% | 42.5% | 67.7% | 59.8% | 76.5% | 76.9% | 113% | -38.2% (active) | 62.9% | -7.41% (active) | 75.3% | 51.1% | 75.2%
2 | COc1cc(C2Nc3ccccc3S2)cc(CN2CCOCC2)c1O (stereo not given) | 64.4% | 102% | 91.9% | 45.6% | 84.7% | 88.3% | 74% | 73.3% | 80.1% | 25.3% | 49% | 81.1% | 88.9% | 122% | 87.5% | 83.3% | 39% | 52% | 72.2% | 34.2%
3 | COc1cc2nccc(Oc3ccc(NC(=O)C4(C(=O)Nc5ccc(F)cc5)CC4)cc3)c2cc1O | 88.1% | 71.1% | 30.5% | 54.4% | 76.8% | 67.8% | 78.1% | 59.4% | 29% | 44.9% | 41.3% | 52.8% | 73.7% | 80.8% | 37.1% | 86.5% | 52.1% | 78.7% | 42.7% | 71.7%
4 | O=[N+]([O-])c1cccc(N=C(Nc2cccc([N+](=O)[O-])c2)c2ccccc2)c1 | 77.9% | 81.4% | 83.4% | 40.5% | 78.8% | 93.8% | 80.3% | 104% | 65.3% | 59.4% | 70.4% | 58.2% | 93.4% | 99.9% | 84.7% | 107% | 84.4% | 88.2% | 97.9% | 75.6%
5 | CCC(C)C1NC(=O)c2nc(oc2-c2ccccc2)-c2csc(n2)-c2csc(n2)-c2nc(oc2C)-c2coc(n2)CNC(=O)C(C(C)CC)NC1=O (stereo not given) | -80.1% (active) | -71.3% (active) | -65.3% (active) | -90.1% (active) | -86.7% (active) | -91.3% (active) | -95.2% (active) | -85.3% (active) | -66.4% (active) | -66.2% (active) | -47.8% (active) | -63.5% (active) | -62% (active) | -86.1% (active) | -80.6% (active) | -89.2% (active) | -71.5% (active) | -88% (active) | -57.3% (active) | 12.3%
6 | COc1cc(/C=C/C(=O)c2c(C)nc3ccccc3c2C)ccc1OCCCOc1cc2c(cc1OC)C(=O)N1CCC[C@H]1C=N2 | -61.3% (active) | -76.4% (active) | 10.2% | 14.2% | -65.8% (active) | -41.2% (active) | 4.18% (active) | -76.4% (active) | -48.6% (active) | -25.5% (active) | -34.3% (active) | -22.6% (active) | 12.3% | -23.1% (active) | -10.9% (active) | -9.97% (active) | -61.7% (active) | -86.9% (active) | -2.33% (active) | 13.9%
7 | Fc1[nH]nc2ccc([C@@H]3Nc4ccc5[nH]ncc5c4[C@H]4C5CCC(C5)[C@@H]34)cc12 (stereo not given in full) | 33.1% | 36.1% | 46.1% | 51.3% | 42.4% | 43.7% | 32.6% | -12.4% (active) | 18% | 21.2% | 42% | 18.2% | 40% | 54.3% | 54.6% | 39.7% | 43.1% | 1.83% (active) | 34.8% | 15.2%
8 | Cn1nc(C(F)(F)F)cc1-c1c[nH]c(OCc2ccc(Cl)cc2)c(-c2ccc(Cl)c(C(F)(F)F)c2)c1=O | -31.4% (active) | 5.56% (active) | 4.1% (active) | -1.38% (active) | 3.46% (active) | -15.8% (active) | -22.7% (active) | -60.9% (active) | 10.5% | -9.43% (active) | 27.5% | -26.6% (active) | 12.5% | 13% | 15.3% | -6.23% (active) | 24.1% | 7.83% (active) | -1.78% (active) | 1.94% (active)
9 | CC1=C(O)C(=O)C(c2c(C)cc(C)c(Br)c2C)=C(O)C1=O | 81.6% | 81.8% | 55% | 83.7% | 73.6% | 54% | 50.2% | 64.1% | 43.1% | 54.6% | 48.9% | 36.7% | 68.4% | 70.1% | 45.6% | 88.3% | 46.3% | 54.2% | 76.4% | 73.4%
10 | CCOC(=O)C(Nc1ccccc1)C(=O)OCC | 108% | 108% | 99.3% | 74.8% | 107% | 99.3% | 105% | 126% | 111% | 83% | 106% | 106% | 105% | 100% | 93% | 105% | 92.3% | 129% | 117% | 102%
11 | Cc1c(O)c(=O)n(-c2ccccc2)n1C | 112% | 120% | 98.2% | 79.6% | 112% | 96.5% | 107% | 120% | 118% | 84.2% | 91.4% | 104% | 109% | 87.2% | 111% | 105% | 117% | 108% | 127% | 105%
12 | COc1cc2nccc(Oc3ccc(NC(=O)C4(C(=O)Nc5ccc(F)cc5)CC4)cc3)c2cc1Oc1ccc(N)cn1 | 54.3% | 15.9% | 14.8% | 19.8% | 36.3% | 18.6% | 43.5% | -20.9% (active) | 61.2% | 29.5% | 11.9% | 48.5% | 47.1% | 40% | 29.9% | 61.3% | -24.1% (active) | 49.9% | 7.33% (active) | 73.8%
13 | O=C(O)c1ccccc1N=Cc1ccccc1 | 108% | 101% | 110% | 97.5% | 103% | 105% | 96.3% | 117% | 88.5% | 94.6% | 95.9% | 101% | 106% | 108% | 107% | 104% | 101% | 115% | 106% | 100%
14 | Fc1cnccc1-c1nc2ccc3[nH]ncc3c2c2c1CCCC2 | -1.94% (active) | 35.6% | 25.6% | 11.6% | 13.7% | 7.42% (active) | -4.24% (active) | 0.691% (active) | 16.1% | 21.2% | 34.1% | 37.6% | 30.2% | 45.2% | 48.9% | -21.2% (active) | 12.1% | 30.4% | 10.8% | 32.3%
15 | COc1ccc2[nH]c(C(=O)OCc3ccc4c(Br)cc(Br)c(O)c4n3)cc2c1 | -40.3% (active) | -70.9% (active) | -71.2% (active) | -100% (active) | -95.6% (active) | -98.3% (active) | -98.7% (active) | -17.1% (active) | 3.76% (active) | -8.86% (active) | 2.81% (active) | -24.2% (active) | -27.7% (active) | -48.4% (active) | -44.2% (active) | 62.6% | -90.9% (active) | -91.3% (active) | -15.4% (active) | -30.6% (active)
